Reference: PubChem BioAssay (EPA / NIEHS)
Results filed as inconclusive are left out. The source made the active and inactive calls. Rule for the calls: active = hit-call score of the fitted dose curve at least 0.9, where 1 is the maximum; inconclusive = response in the unintended direction; inactive = score below 0.9.

target: human Matrix Metalloproteinase-2 (MMP2), MMP2 (gene 4313) (UniProt P08253); experiment: NVS_ENZ_hMMP2: NovaScreen (NVS) Enzymatic Assay for human Matrix Metalloproteinase-2 (MMP2) (AID 2283184)
Outline: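 Compounds first screened in duplicate at a single 25 uM, with actives followed up in concentration series. Recombinant human MMP2 cleaves a fluorogenic substrate; fluorescence taken at 1 h, inhibition fitted relative to DMSO.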

Chain of human Matrix Metalloproteinase-2 (MMP2), MMP2 (gene 4313) (P08253 whole entry, looked up): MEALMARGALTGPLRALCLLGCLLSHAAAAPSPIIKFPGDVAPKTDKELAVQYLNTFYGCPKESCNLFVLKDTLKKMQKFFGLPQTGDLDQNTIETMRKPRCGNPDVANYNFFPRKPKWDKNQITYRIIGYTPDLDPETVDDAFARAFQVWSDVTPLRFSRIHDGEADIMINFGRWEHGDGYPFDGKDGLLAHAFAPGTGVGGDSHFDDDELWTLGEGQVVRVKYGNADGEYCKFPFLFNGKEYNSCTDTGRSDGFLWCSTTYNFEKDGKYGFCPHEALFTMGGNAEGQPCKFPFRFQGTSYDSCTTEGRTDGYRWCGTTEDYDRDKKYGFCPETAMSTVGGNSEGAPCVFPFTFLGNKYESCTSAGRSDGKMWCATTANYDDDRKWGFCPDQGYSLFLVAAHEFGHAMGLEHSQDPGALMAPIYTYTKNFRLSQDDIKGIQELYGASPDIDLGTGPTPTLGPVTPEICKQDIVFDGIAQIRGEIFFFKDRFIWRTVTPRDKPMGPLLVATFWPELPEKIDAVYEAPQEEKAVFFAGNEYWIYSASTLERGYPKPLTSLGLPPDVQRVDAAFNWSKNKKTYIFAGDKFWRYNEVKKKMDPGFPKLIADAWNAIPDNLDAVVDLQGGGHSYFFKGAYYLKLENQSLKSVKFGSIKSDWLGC

| SMILES | outcome | AC50 |
| --- | --- | --- |
| Cc1ccc(-c2cc(C(F)(F)F)nn2-c2ccc(S(N)(=O)=O)cc2)cc1 | inactive |  |
| c1ccc2occc2c1 | inactive |  |
| Nc1nc(=S)c2[nH]cnc2[nH]1 |  | 18.8 µM (active) |
| Cn1cnc2c1c(=O)[nH]c(=O)n2C | inactive |  |
| Cc1cc(Cc2ccc(N)c(C)c2)ccc1N | inactive |  |
| O=C1c2c(O)cccc2Cc2cccc(O)c21 |  | 10.2 µM (active) |

target: human Matrix Metalloproteinase-3 (MMP3), MMP3 (gene 4314) (UniProt P08254); experiment: NVS_ENZ_hMMP3: NovaScreen (NVS) Enzymatic Assay for human Matrix Metalloproteinase-3 (MMP3) (AID 2283185)
Protocol: NVS_ENZ_hMMP3 is a biochemical, single-readout assay that uses extracted gene-proteins in a cell-free assay. Measurements were taken 1 hour after chemical dosing in a 96-well plate.NVS_ENZ_hMMP3 is one of one assay component(s) measured or calculated from the NVS_ENZ_hMMP3 assay. It is designed to make measurements of enzyme activity, a form of enzyme reporter, as detected with fluorescence intensity signals by Fluorescence technology.Data from the assay component NVS_ENZ_hMMP3 was analyzed into 1 assay endpoint. This assay endpoint, NVS_ENZ_hMMP3, was analyzed in the positive analysis fitting direction relative to DMSO as the negative control and baseline of activity. Using a type of enzyme reporter, loss-of-signal activity can be used to understand changes in the enzymatic activity as they relate to the gene MMP3. Furthermore, this assay endpoint can be referred to as a primary readout, because this assay has produced multiple assay endpoints where this one serves a enzymatic activity function. To generalize the intended target to other relatable targets, this assay endpoint is annotated to the protease intended target family, where the subfamily is matrix metalloproteinase.
Binding assays used specific radioligands (tritiated, iodinated) with non-radioactive competitive displacement ligands in agonist or antagonist protocols (as indicated) and various reference compounds and inhibitors to titrate specific binding to receptors and transporters. Most enzyme assays (CYPs, kinases, phosphatases, proteases, HDACs) used recombinant protein and specific substrates (fluorescence mostly, some colorimetric and radioactive) and inhibitors, followed by a biochemical separation of substrate and product. All assays for the biochemical HTS were initially run in duplicate at a single concentration (10 uM for CYP450 assays and 25 uM for all others). […] Each assay was run with positive and negative controls, and concurrent controls on every plate. The follow-up (secondary) screen tested active chemical-pairs in concentration series, as well as a few additional assays not tested in the primary screen, some selected negative inactives, and several cases re-run in the concentration series for confirmatory purposes.

Chain of human Matrix Metalloproteinase-3 (MMP3), MMP3 (gene 4314) (P08254 whole entry, looked up): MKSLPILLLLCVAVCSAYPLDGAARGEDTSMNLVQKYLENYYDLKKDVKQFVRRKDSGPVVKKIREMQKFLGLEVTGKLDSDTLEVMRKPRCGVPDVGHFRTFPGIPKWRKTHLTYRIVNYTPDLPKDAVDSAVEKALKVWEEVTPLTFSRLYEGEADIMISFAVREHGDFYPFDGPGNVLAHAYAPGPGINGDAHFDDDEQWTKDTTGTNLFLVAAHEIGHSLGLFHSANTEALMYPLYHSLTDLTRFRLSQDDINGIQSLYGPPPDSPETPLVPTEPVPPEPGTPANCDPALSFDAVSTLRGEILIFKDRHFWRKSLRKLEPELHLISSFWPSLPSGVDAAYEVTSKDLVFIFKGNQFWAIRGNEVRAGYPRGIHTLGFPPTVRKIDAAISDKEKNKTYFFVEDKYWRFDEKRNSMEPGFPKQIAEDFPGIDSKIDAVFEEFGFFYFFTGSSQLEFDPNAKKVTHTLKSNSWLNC

| SMILES | AC50 |
| --- | --- |
| CCCCc1nc2cccnc2n1Cc1ccc(-c2ccccc2-c2nnn[nH]2)cc1 | 22.9 µM (active) |
| CCc1cc(C2=C(C(=O)O)N(c3ccccc3C(F)(F)F)S(=O)(=O)c3ccccc32)cc2c1OCO2 | 25 µM (active) |
| O=C1c2c(O)cccc2Cc2cccc(O)c21 | 8.87 µM (active) |
| O=C(O)c1[nH]n(-c2ccc(S(=O)(=O)O)cc2)c(=O)c1N=Nc1ccc(S(=O)(=O)O)cc1 | 23.6 µM (active) |

target: human Matrix Metalloproteinase-9 (MMP9), MMP9 (gene 4318) (UniProt P14780); experiment: NVS_ENZ_hMMP9: NovaScreen (NVS) Enzymatic Assay for human Matrix Metalloproteinase-9 (MMP9) (AID 2283190);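 note: cell-free recombinant MMP9 protease activity read by fluorescent substrate signal; active means inhibition seen as loss of fluorescence signal versus DMSO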
Outline: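 Screening concentration 25 uM, duplicate wells, then dose series for confirmation. Cell-free enzymatic reaction measured by fluorescence intensity 1 h post-dosing; decreased signal versus DMSO taken as activity.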

Chain of human Matrix Metalloproteinase-9 (MMP9), MMP9 (gene 4318) (P14780 whole entry, looked up): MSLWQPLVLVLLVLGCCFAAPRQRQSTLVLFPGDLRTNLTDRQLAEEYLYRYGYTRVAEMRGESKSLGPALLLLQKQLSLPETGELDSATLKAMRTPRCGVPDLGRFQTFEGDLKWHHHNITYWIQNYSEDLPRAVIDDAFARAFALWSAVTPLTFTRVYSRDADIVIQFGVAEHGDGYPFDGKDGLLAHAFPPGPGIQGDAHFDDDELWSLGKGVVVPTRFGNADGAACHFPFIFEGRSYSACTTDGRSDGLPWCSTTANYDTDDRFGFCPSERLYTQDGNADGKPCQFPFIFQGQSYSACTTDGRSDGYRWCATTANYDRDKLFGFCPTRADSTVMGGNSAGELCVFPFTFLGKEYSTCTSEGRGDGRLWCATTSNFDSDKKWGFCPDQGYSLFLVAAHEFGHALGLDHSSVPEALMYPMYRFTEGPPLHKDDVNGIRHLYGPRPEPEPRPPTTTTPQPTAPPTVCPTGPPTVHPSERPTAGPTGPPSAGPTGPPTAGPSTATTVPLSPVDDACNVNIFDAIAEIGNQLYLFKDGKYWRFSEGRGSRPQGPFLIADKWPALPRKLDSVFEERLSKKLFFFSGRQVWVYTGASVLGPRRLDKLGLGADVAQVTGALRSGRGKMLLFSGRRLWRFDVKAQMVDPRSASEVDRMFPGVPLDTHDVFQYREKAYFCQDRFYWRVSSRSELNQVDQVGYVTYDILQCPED

| SMILES | outcome | AC50 |
| --- | --- | --- |
| c1ccc2occc2c1 | inactive |  |
| Nc1nc(=S)c2[nH]cnc2[nH]1 |  | 39.2 µM (active) |
| Cn1cnc2c1c(=O)[nH]c(=O)n2C | inactive |  |

target: human Phosphodiesterase 4A1 (PDE4A1), PDE4A (gene 5141) (UniProt P27815); experiment: NVS_ENZ_hPDE4A1: NovaScreen (NVS) Enzymatic Assay for human Phosphodiesterase 4A1 (PDE4A1) (AID 2283191)
Outline: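 Fluorescent substrate turnover by recombinant PDE4A1 read after 1 h by mobility-shift separation. Primary duplicate screen at 25 uM; hits retested in concentration series with a 50 uM maximum, relative to DMSO.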

Chain of human Phosphodiesterase 4A1 (PDE4A1), PDE4A (gene 5141) (P27815 whole entry, looked up): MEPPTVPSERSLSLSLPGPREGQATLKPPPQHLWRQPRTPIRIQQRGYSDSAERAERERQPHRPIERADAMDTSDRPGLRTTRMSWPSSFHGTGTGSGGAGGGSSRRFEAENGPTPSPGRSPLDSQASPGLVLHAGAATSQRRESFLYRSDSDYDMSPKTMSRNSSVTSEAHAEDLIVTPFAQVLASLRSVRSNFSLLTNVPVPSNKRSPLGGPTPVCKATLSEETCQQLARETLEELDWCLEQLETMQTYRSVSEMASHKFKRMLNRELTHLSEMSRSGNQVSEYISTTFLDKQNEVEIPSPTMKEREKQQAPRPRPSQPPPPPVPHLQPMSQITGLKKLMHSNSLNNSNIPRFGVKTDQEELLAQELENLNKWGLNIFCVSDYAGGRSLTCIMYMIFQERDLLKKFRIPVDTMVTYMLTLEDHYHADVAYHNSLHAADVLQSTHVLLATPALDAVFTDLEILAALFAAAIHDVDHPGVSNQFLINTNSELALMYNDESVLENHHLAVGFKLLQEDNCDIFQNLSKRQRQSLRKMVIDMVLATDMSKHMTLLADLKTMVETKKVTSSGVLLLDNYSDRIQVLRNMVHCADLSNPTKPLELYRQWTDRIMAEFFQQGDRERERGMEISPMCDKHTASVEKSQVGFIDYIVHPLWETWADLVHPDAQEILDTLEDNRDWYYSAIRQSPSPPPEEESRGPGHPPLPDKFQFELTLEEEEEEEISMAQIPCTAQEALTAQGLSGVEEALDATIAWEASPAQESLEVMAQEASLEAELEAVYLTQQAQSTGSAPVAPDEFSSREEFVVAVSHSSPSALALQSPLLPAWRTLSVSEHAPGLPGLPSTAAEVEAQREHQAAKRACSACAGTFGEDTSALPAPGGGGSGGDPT

| SMILES | outcome | AC50 |
| --- | --- | --- |
| CN(C)CCCN(C)CCCN(C)C | inactive |  |
| CCCCc1nc2cccnc2n1Cc1ccc(-c2ccccc2-c2nnn[nH]2)cc1 |  | 11.6 µM (active) |
| CCc1cc(C2=C(C(=O)O)N(c3ccccc3C(F)(F)F)S(=O)(=O)c3ccccc32)cc2c1OCO2 | inactive |  |
| O=C1NC(=O)C(c2ccccc2)(c2ccccc2)N1 | inactive |  |
| CN(C)C(=O)NC1(c2ccccc2)CCN(CCC[C@]2(c3ccc(Cl)c(Cl)c3)CCCN(C(=O)c3ccccc3)C2)CC1 | inactive |  |

target: cAMP-dependent protein kinase catalytic subunit alpha (Homo sapiens) (UniProt P17612); experiment: NVS_ENZ_hPKA: NovaScreen (NVS) Enzymatic Assay for human Protein Kinase A (PKA) (AID 2283192)
Outline: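 Cell-free kinase activity read by fluorescence after mobility-shift separation of substrate and product, 1 h post-dosing. Single-concentration duplicate screen (25 uM) preceded singleton concentration series (top 50 uM); loss of signal versus DMSO.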

| SMILES | outcome |
| --- | --- |
| O=C(N[C@@H](c1ccccc1)[C@@H]1CCCCN1)c1cccc(C(F)(F)F)c1Cl | inactive |
| CC(C)(C)c1ccccc1 | inactive |
| CN(C)C(=O)NC1(c2ccccc2)CCN(CCC[C@]2(c3ccc(Cl)c(Cl)c3)CCCN(C(=O)c3ccccc3)C2)CC1 | inactive |

target: human Phosphodiesterase 5 (PDE5), PDE5A (gene 8654) (UniProt O76074); experiment: NVS_ENZ_hPDE5: NovaScreen (NVS) Enzymatic Assay for human Phosphodiesterase 5 (PDE5) (AID 2283194)
Outline: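 Screening began in duplicate at 25 uM, with actives taken into concentration-response. Enzyme activity of recombinant PDE5 toward its substrate was measured at 1 h by fluorescence mobility-shift detection, relative to DMSO controls.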

| SMILES | AC50 | outcome |
| --- | --- | --- |
| CCCCc1nc2cccnc2n1Cc1ccc(-c2ccccc2-c2nnn[nH]2)cc1 | 11.3 µM (active) |  |
| CCc1cc(C2=C(C(=O)O)N(c3ccccc3C(F)(F)F)S(=O)(=O)c3ccccc32)cc2c1OCO2 |  | inactive |
| CS(=O)(=O)c1ccc([C@@H](C[C@H]2CCC(=O)C2)C(=O)Nc2cnccn2)cc1Cl | 23.3 µM (active) |  |

target: human Phosphodiesterase 10 (PDE10), PDE10A (gene 10846) (UniProt Q9Y233); experiment: NVS_ENZ_hPDE10: NovaScreen (NVS) Enzymatic Assay for human Phosphodiesterase 10 (PDE10) (AID 2283195)
Outline: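 Biochemical single-readout PDE10A assay, cell-free, extracted protein. Compounds first screened at 25 uM in duplicate, hits then titrated to 50 uM max. Activity measured after 1 h; loss-of-signal fitted against DMSO negative control.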

Chain of human Phosphodiesterase 10 (PDE10), PDE10A (gene 10846) (Q9Y233 whole entry, looked up): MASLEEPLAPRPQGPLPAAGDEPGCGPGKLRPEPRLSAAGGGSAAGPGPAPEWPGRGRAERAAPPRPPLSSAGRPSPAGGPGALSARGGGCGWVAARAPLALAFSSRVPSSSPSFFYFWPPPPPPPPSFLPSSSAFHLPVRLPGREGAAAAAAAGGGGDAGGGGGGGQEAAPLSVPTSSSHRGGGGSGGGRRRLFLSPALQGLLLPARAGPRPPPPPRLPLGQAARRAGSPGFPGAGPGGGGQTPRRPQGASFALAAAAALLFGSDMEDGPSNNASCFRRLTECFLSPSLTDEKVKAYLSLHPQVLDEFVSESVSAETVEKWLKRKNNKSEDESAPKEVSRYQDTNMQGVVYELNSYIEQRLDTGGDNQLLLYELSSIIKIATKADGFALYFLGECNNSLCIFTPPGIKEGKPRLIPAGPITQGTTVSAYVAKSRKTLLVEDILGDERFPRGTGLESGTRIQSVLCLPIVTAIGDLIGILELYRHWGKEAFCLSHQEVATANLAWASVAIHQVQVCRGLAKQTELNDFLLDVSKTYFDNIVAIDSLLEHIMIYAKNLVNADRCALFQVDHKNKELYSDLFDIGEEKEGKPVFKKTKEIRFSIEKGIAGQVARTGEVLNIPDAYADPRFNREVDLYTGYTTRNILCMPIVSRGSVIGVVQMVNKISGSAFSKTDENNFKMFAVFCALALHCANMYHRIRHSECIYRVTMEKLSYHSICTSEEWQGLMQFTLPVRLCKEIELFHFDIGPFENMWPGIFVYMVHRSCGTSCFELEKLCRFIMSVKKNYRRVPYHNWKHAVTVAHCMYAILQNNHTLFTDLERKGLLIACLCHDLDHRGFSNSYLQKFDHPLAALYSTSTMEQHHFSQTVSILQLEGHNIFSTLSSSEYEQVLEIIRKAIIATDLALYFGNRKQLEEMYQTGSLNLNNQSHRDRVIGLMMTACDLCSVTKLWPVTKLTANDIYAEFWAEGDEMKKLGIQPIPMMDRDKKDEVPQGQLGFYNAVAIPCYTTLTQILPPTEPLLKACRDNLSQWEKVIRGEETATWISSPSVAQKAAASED

| SMILES | outcome | AC50 |
| --- | --- | --- |
| CN(C)CCCN(C)CCCN(C)C | inactive |  |
| CCCCc1nc2cccnc2n1Cc1ccc(-c2ccccc2-c2nnn[nH]2)cc1 |  | 13 µM (active) |
| CCc1cc(C2=C(C(=O)O)N(c3ccccc3C(F)(F)F)S(=O)(=O)c3ccccc32)cc2c1OCO2 | inactive |  |
